A word on the inhibition: it is the change of the read-out against control, counted positive when it falls.

Out of some 330,000 compounds screened, about 1,900 (0.58%) were called active. About 4% were inconclusive and are not listed. Rule as the data show it: inconclusive = inhibition above about 70% without an active follow-up result; inactive = below that. A selection follows. Potency and affinity values are given separately.

The nature of the test: M. tuberculosis growth inhibition, HTS (AID 449762).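 Also: bacterial growth assessed after seven days of incubation.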 As to conditions: M. tuberculosis H37Rv growth inhibition, 7H9 media; at 25 µM; active compounds read high.
For the compound `O=C(CNC(=O)c1cccs1)OCc1ccc(Br)cc1`, the inhibition was -2.09% (inactive).
The figure for `O=C(CCC(=O)N(c1ccc(F)cc1)C(C(=O)NC1CCCC1)c1ccncc1)Nc1cccnc1` (configuration not stated) is -10.1% (inactive); for `CC(=O)Nc1ccc(C(=O)CN2C(=O)NC3(CCOc4ccccc43)C2=O)c(F)c1` (configuration not stated) it is -3.12% (inactive); for `CCCCOC(=O)CCn1c(=S)oc2ccccc21` it is 23.9% (inactive).
The figure for `CCCNC(=O)CCn1c(=S)oc2ccccc21` is 2.75% (inactive).
The result for `Cc1ccc(Cl)cc1-n1c(O)c(C=NCCCN2CCOCC2)c(=O)[nH]c1=O` reads -2.44% (inactive).
Turning to `COc1ccc(C2=CN(Cc3ccccc3)C(c3ccccc3)CC2=O)cc1` (configuration not stated), the inhibition is -2.25% (inactive).
The result for `Cc1cc(C)c(NC(=O)c2cc3c(nc4sccn43)s2)c(C)c1` reads -18.3% (inactive); that for `CCN(C(=O)COC(=O)c1[nH]c(C)c(C(C)=O)c1C)C1CCS(=O)(=O)C1` (configuration not stated), -10.7% (inactive).
Take `O=C(Nc1ccc(N2CCOCC2)cc1)c1ccc([N+](=O)[O-])cc1`: the inhibition is 1.26% (inactive).
The figure for `CCn1c2ccccc2c2cc(NC(=O)c3ccc([N+](=O)[O-])cc3)ccc21` is 9.29% (inactive); for `CCN(CC)CCNC(=O)c1cn(-c2ccccc2)nc1-c1cccs1` it is 5.6% (inactive); for `CN(C)c1ccc(NC(=O)c2cn(-c3ccccc3)nc2-c2cccs2)cc1` it is -2.85% (inactive).
The result for `Cc1oc(-c2cccc(Cl)c2)nc1CSc1nc2c(c(=O)[nH]1)CCC2` reads -10.8% (inactive); that for `Cn1c(-c2cccc(Br)c2)cnc1NCc1ccccc1O`, 42.5% (inactive); that for `Cn1c(-c2ccccc2)cnc1NCc1cc(Cl)ccc1O`, 10.7% (inactive).
The figure for `Cc1ccc(N/C=C/c2onc(C)c2[N+](=O)[O-])cc1` is -2.82% (inactive); for `Cc1cccc(C)c1N/C=C/c1onc(C)c1[N+](=O)[O-]` it is -4.35% (inactive); for `COc1ccc(NC(=O)c2ccco2)cn1` it is -3.96% (inactive).
Take `Cn1ccnc1SCC(=O)Nc1ccc(Cl)cn1`: the inhibition was -1.74% (inactive).
For `CCCCn1c(SCc2nc3ccccc3s2)nc2cc(S(N)(=O)=O)ccc21`, the inhibition was 1.21% (inactive).
The result for `CCCCn1c(SCc2c(C)noc2C)nc2cc(S(N)(=O)=O)ccc21` reads -4.65% (inactive); that for `Cc1ccc(C)c(NC(=O)c2c(Cl)nc3ccccn23)c1`, 10.7% (inactive).
As for `O=[N+]([O-])c1ccc(-c2nc(-c3ccncc3)no2)cc1`, the inhibition is 7.86% (inactive).
The figure for `Brc1ccc(-c2nc(-c3ccncc3)no2)cc1` is 1.44% (inactive); for `O=[N+]([O-])c1cccc(-c2nc(-c3ccncc3)no2)c1` it is -2% (inactive); for `Cc1ccc(-c2nc(-c3ccncc3)no2)cc1` it is -14.2% (inactive).

These data come from PubChem BioAssay AID449762 (Southern Research Specialized Biocontainment Screening …, 2010).
